Test results as given in the antibiotic and cytotoxicity screens of Wong et al. (2023).
Out of some 39,000 compounds screened, about 3,300 (8.5%) were called active. The sample as a whole holds a higher share of actives than the screen did.

What follows are molecules tested on HepG2 (assay: cytotoxicity call (relative viability < 0.9)). Details: 10 µM.

| SMILES | cytotoxicity call |
| --- | --- |
| C[C@@H]1CN([C@H](C)CO)C(=O)c2cc(NC(=O)NC3CCCCC3)ccc2O[C@H]1CN(C)Cc1ccc(C(F)(F)F)cc1 | inactive |
| CC(C)NC(=O)Nc1ccc2c(c1)C(=O)N([C@@H](C)CO)C[C@H](C)[C@@H](CN(C)Cc1ccc(C(F)(F)F)cc1)OCCCC[C@@H](C)O2 | active |
| C[C@H](CO)N1C[C@H](C)[C@H](CN(C)C(=O)C2CCCCC2)Oc2cc(C#Cc3ccncc3)ccc2S1(=O)=O | active |
| C[C@H]1CN([C@@H](C)CO)C(=O)c2cc(NS(=O)(=O)c3ccc(F)cc3)ccc2O[C@@H]1CN(C)Cc1ccc(Oc2ccccc2)cc1 | inactive |
| C[C@@H]1CCCCO[C@@H](CN(C)C(=O)Nc2cccc3ccccc23)[C@H](C)CN([C@@H](C)CO)C(=O)c2cc(NC(=O)c3ccccc3)ccc2O1 | active |
| C[C@H](N)c1ccc(Cl)cc1 | inactive |
| Cc1ccc(S(=O)(=O)N2C[C@@H](O)COC[C@H]3O[C@@H](CC(=O)NCc4ccc(Cl)c(Cl)c4)CC[C@@H]32)cc1 | inactive |
| C[C@H](CO)N1C[C@H](C)[C@H](CN(C)S(=O)(=O)c2ccccc2)Oc2ncc(C#Cc3ccccc3)cc2C1=O | inactive |
| COc1ccc(NC(=O)Nc2ccc3c(c2)C(=O)N([C@H](C)CO)C[C@H](C)[C@H](CN(C)Cc2ccc(C(=O)Nc4ccccc4N)cc2)O3)cc1 | inactive |
| C[C@H](CO)N1C[C@H](C)[C@H](CN(C)Cc2ccccc2)Oc2ccc(NC(=O)CCCCCC(=O)Nc3ccccc3N)cc2C1=O | inactive |
| COc1ccccc1CNC(=O)C[C@@H]1CC[C@@H]2[C@H](COC[C@@H](O)CN2C(=O)Nc2ccc(F)cc2)O1 | inactive |
| C=CCOc1ccc(C(=O)C2=C(O)C(=O)N(CCCN3CCOCC3)[C@@]23C(=O)N(C)c2ccccc23)cc1C | inactive |
| C[C@@H]1CN([C@H](C)CO)C(=O)c2cc(NS(=O)(=O)c3cn(C)cn3)ccc2O[C@@H](C)CCCCO[C@@H]1CN(C)C(=O)CCCN(C)C | inactive |
| C[C@H]1CN([C@@H](C)CO)C(=O)Cc2cc(NC(=O)Cc3cn(C)c4ccccc34)ccc2O[C@H]1CN(C)Cc1ccc(C(F)(F)F)cc1 | active |
| C[C@@H]1CN([C@H](C)CO)S(=O)(=O)c2ccc(C#Cc3cccc(F)c3)cc2O[C@H]1CN(C)S(=O)(=O)c1ccccc1F | inactive |
| C[C@@H]1CN([C@@H](C)CO)C(=O)c2cccc(NC(=O)c3nc4ccccc4s3)c2O[C@H]1CN(C)C(=O)Nc1ccc(C(F)(F)F)cc1 | active |
| Cc1ccc(S(=O)(=O)N(C)C[C@H]2OCCCC[C@@H](C)Oc3ccc(NC(=O)Nc4ccc(C(F)(F)F)cc4)cc3C(=O)N([C@@H](C)CO)C[C@H]2C)cc1 | inactive |
| Cc1ccc2nc(/N=C/c3ccc(Cl)cc3Cl)sc2c1 | inactive |
| COc1ccc(S(=O)(=O)Nc2ccc3c(c2)CC(=O)N([C@H](C)CO)C[C@H](C)[C@@H](CN(C)C(=O)Nc2c(C)noc2C)O3)cc1 | inactive |
| C[C@H]1CN([C@@H](C)CO)C(=O)c2cccc(NC(=O)c3ccncc3)c2O[C@H]1CN(C)S(=O)(=O)c1ccccc1 | inactive |
| C[C@H](CO)N1C[C@H](C)[C@H](CN(C)Cc2ccc(-c3ccccc3)cc2)Oc2ccc(NC(=O)Nc3cccc4ccccc34)cc2C1=O | active |
| C[C@H]1CN([C@@H](C)CO)C(=O)c2cc(NC(=O)Nc3ccc(F)cc3)ccc2O[C@H]1CN(C)Cc1ccc(Cl)c(Cl)c1 | inactive |
| CNC(=O)C[C@@H]1CC[C@@H]2[C@H](COC[C@H](O)CN2C(=O)c2ccc3c(c2)OCO3)O1 | inactive |

| SMILES | cytotoxicity call |
| --- | --- |
| O=C(C[C@@H]1CC[C@H](NS(=O)(=O)c2ccccc2F)[C@@H](CO)O1)NCCCN1CCOCC1 | inactive |
| C[C@@H]1CN([C@H](C)CO)C(=O)c2cccc(NC(=O)c3cnccn3)c2O[C@H]1CN(C)C(=O)Nc1ccc2c(c1)OCO2 | inactive |
| C[C@@H]1CN([C@H](C)CO)C(=O)c2cc(NS(=O)(=O)c3ccc(Cl)cc3)ccc2O[C@@H](C)CCCCO[C@H]1CN(C)Cc1ccc(C(F)(F)F)cc1 | active |
| C[C@@H]1CN([C@@H](C)CO)C(=O)c2cc(NC(=O)C3CC3)ccc2O[C@@H]1CN(C)S(=O)(=O)c1ccc(Cl)cc1 | inactive |
| C[C@@H]1CN([C@H](C)CO)C(=O)c2cc(NC(=O)Nc3ccc(C(F)(F)F)cc3)ccc2O[C@H]1CN(C)Cc1ccc(-c2ccccc2)cc1 | active |
| Cc1ccc(S(=O)(=O)N[C@H](C(=O)NCCn2cc(CCC(=O)NO)nn2)C(C)C)cc1 | inactive |
| C[C@H]1CN([C@@H](C)CO)S(=O)(=O)c2ccc(-c3ccc(C(=O)N(C)C)cc3)cc2O[C@@H]1CN(C)C(=O)Cc1ccccn1 | inactive |
| CN1C(=O)c2cc(NC(=O)C3CCOCC3)ccc2OC[C@@H]2O[C@@H](CC(=O)NCc3ccc4c(c3)OCO4)CC[C@H]21 | inactive |
| Cc1ccc(S(=O)(=O)N(C)C[C@@H]2OCCCC[C@H](C)Oc3ccc(NC(=O)Nc4ccc(F)cc4)cc3C(=O)N([C@@H](C)CO)C[C@@H]2C)cc1 | inactive |
| COc1ccc(S(=O)(=O)Nc2ccc3c(c2)C(=O)N([C@H](C)CO)C[C@H](C)[C@H](CN(C)C(=O)Nc2c(C)noc2C)OCCCC[C@@H](C)O3)cc1 | inactive |
| C[C@@H]1CN([C@@H](C)CO)C(=O)c2cc(NS(=O)(=O)c3cccs3)ccc2O[C@@H](C)CCCCO[C@@H]1CN(C)C(=O)c1ccccc1 | inactive |
| CO[C@H]1CN(C)C(=O)c2ccc(NS(C)(=O)=O)cc2OC[C@@H](C)N(C(=O)C2CCCCC2)C[C@@H]1C | inactive |
| COc1ccc2c3c([nH]c2c1)[C@@H](CO)N(C[C@]13CN(Cc2ccccc2)C1)S(=O)(=O)c1cn(cn1)C | inactive |
| C=CCC[C@H](Cc1ccc(F)cc1)C(=O)O[C@@H](CNC(=O)[C@@H](CC=C)CC(=O)N(CCO)Cc1ccccc1)c1ccccc1 | active |
| COc1ccc(-c2oc3cc(OC)c(OC)c(OC)c3c(=O)c2OC)cc1 | inactive |
| Cc1ccc(S(=O)(=O)N2C[C@H](O)COC[C@@H]3O[C@H](CC(=O)N[C@H]4CCN(Cc5ccccc5)C4)CC[C@H]32)cc1 | inactive |
| C=CCOC(=O)O[C@H]1[C@@H](OC)O[C@H](COC(=O)NCCCCCC(=O)NO)[C@H]2OC(=O)[C@@H](Cc3cccc(Br)c3)C/C=C/C[C@H](Cc3ccccc3)C(=O)O[C@H]12 | inactive |
| COc1ccc(NC(=O)N(C)C[C@@H]2OCCCC[C@@H](C)Oc3ccc(NC(=O)NC(C)C)cc3C(=O)N([C@H](C)CO)C[C@H]2C)cc1 | inactive |
| CC[C@@]1(C)N[C@H](C(=O)O)CS1 | inactive |
| C[C@@H]1CN([C@H](C)CO)C(=O)c2cccc(NS(=O)(=O)c3ccc(F)cc3)c2O[C@H]1CN(C)C(=O)Nc1ccc(C(F)(F)F)cc1 | inactive |
| COc1ccc(CN(C)C[C@H]2OCCCC[C@H](C)Oc3ccc(NC(=O)Nc4ccc(C(F)(F)F)cc4)cc3C(=O)N([C@@H](C)CO)C[C@H]2C)cc1 | active |
| O=c1nc2[nH][nH]cc-2c(=O)[nH]1 | inactive |
| C[C@H]1CN([C@@H](C)CO)C(=O)c2cccc(NC(=O)Nc3cccc4ccccc34)c2O[C@@H]1CN(C)C(=O)Nc1ccccc1 | inactive |

| SMILES | cytotoxicity call |
| --- | --- |
| NC(=O)c1cc2ccccc2nc1C(N)=O | inactive |
| NC(=O)c1cc(S(=O)(=O)N2CCOCC2)ccc1F | active |
| Fc1ccc(C2=NNC3=NCCN3C2)cc1F | inactive |
| C[C@H]1CN([C@@H](C)CO)C(=O)c2cccc(NC(=O)Nc3cccc4ccccc34)c2O[C@H]1CN(C)Cc1ccc(Oc2ccccc2)cc1 | active |
| CCN1[C@H](C(=O)NCCc2cn(C)cn2)[C@@H](CO)[C@@H]2Cn3c(ccc(-c4ccncc4)c3=O)[C@@H]21 | inactive |
| CC(C)NC(=O)Nc1ccc2c(c1)CC(=O)N([C@H](C)CO)C[C@H](C)[C@H](CN(C)S(=O)(=O)c1ccc(Cl)cc1)O2 | inactive |
| Cc1ccc(S(=O)(=O)Nc2ccc3c(c2)CC(=O)N([C@@H](C)CO)C[C@H](C)[C@@H](CN(C)S(=O)(=O)c2ccc(F)cc2)O3)cc1 | inactive |
| CC(C)NC(=O)N(C)C[C@H]1Oc2ccc(NC(=O)C3CCCCC3)cc2C(=O)N([C@@H](C)CO)C[C@@H]1C | inactive |
| C[C@H](CO)N1C[C@H](C)[C@H](CN(C)C(=O)Nc2ccc(C(F)(F)F)cc2)OCCCC[C@H](C)Oc2ccc(NC(=O)c3ccncc3)cc2C1=O | inactive |
| C[C@H](CO)N1C[C@H](C)[C@@H](CN(C)Cc2ccncc2)OCCCC[C@H](C)Oc2ccc(NC(=O)Nc3ccc(C(F)(F)F)cc3)cc2C1=O | inactive |
| C[C@H](N)CCCP(=O)(O)O | inactive |
| C[C@@H]1CN([C@H](C)CO)C(=O)c2cc(NC(=O)Nc3ccc(F)cc3)ccc2O[C@@H](C)CCCCO[C@H]1CN(C)C(=O)Nc1ccc(C(F)(F)F)cc1 | active |
| C[C@H]1CN([C@@H](C)CO)C(=O)Cc2cc(NC(=O)Nc3ccccc3)ccc2O[C@H]1CN(C)Cc1ccc(-c2ccccc2)cc1 | inactive |
| C[C@H](CO)N1C[C@H](C)[C@@H](CN(C)S(=O)(=O)c2ccccc2)OCCCC[C@H](C)Oc2ccc(NC(=O)Nc3ccc(F)cc3)cc2C1=O | inactive |
| C[C@@H]1CN([C@@H](C)CO)C(=O)Cc2cc(NS(=O)(=O)c3ccc(F)cc3)ccc2O[C@H]1CN(C)Cc1ccc(Cl)c(Cl)c1 | inactive |
| C[C@@H]1CN([C@@H](C)CO)C(=O)c2cc(C#CCN(C)C)cnc2O[C@H]1CN(C)Cc1ccc(C(=O)O)cc1 | inactive |
| Cc1noc(C)c1NC(=O)N(C)C[C@H]1Oc2ncc(C#CCC(C)C)cc2C(=O)N([C@@H](C)CO)C[C@H]1C | inactive |
| c1ccc(Oc2ccncc2)cc1 | inactive |
| C[C@H]1CN([C@@H](C)CO)C(=O)c2cccc(NS(=O)(=O)c3ccccc3)c2O[C@H]1CN(C)Cc1ccc(Oc2ccccc2)cc1 | inactive |
| COCC#Cc1ccc([C@@H]2[C@H](CO)N3C(=O)CN(C(=O)c4ccncc4)C[C@@H]23)cc1 | inactive |
| COc1ccc(S(=O)(=O)N(C)C[C@H]2Oc3c(NC(=O)C4CCOCC4)cccc3C(=O)N([C@@H](C)CO)C[C@@H]2C)cc1 | inactive |
